Data published in PubChem BioAssay (NCATS).
Inconclusive results are not listed. Active and inactive are the calls of the source. Unless noted, calls follow the shape of the dose curve; as a rule, active = well fitted curve in the direction sought with a large enough effect; inconclusive = small, poorly fitted or top-dose-only effect, or another doubt; inactive = no such curve, though single readings can be large; an effect the other way counts as inactive or inconclusive.

What was measured:
[1] = molecular target: Lysosomal acid glucosylceramidase (Homo sapiens) (UniProt P04062); assay: Glucocerebrosidase-p2 (AID 348; in the data active = potency below about 10 µM; also: potency is read from the fitted curve at half-maximal effect); details: purified GBA, blue fluorogenic substrate, 40 min
Lysosomal acid glucosylceramidase (Homo sapiens), sequence (P04062 whole entry, looked up): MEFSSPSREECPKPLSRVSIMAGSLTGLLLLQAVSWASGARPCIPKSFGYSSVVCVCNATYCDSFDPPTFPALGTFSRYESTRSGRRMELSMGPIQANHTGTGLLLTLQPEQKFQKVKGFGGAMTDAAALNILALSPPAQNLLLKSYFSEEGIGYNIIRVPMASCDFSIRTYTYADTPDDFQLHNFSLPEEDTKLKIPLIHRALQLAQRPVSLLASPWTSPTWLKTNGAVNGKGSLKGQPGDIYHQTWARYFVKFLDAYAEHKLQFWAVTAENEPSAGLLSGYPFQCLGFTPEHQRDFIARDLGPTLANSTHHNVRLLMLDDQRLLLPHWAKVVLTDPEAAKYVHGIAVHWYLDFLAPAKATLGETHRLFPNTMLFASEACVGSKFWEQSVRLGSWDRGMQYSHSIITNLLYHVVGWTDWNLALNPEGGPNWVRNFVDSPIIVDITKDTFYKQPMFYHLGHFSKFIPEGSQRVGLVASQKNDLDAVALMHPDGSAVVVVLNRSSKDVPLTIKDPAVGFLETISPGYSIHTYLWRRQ
Method in brief: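 Normal human glucocerebrosidase (0.2 nM) with blue fluorogenic substrate (80 uM final) in citrate/phosphate pH 5.9 with 10mM sodium taurocholate, 0.01% tween-20; 40 min RT, NaOH/glycine stop; fluorescence Ex 365/Em 440; AC50 from a titration from 0.6 nM upwards.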

[2] = AP1 Signaling Pathway (AID 357; active = well fitted curve in either direction with a large enough effect, not every such curve was filed as active;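 also: ME-180 reporter cells stimulated with EGF at its EC50 level; % is scaled to controls: 0 for no effect and ±100 for the full control effect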); details: ME-180 AP-1-bla reporter, EGF-induced, beta-lactamase ratio, 5 h; at 7.69 µM (top of the series) unless noted
Method in brief: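 Titration-series screen for positive or negative modulators of EC50 EGF-induced signaling in ME-180 cells carrying an AP-1-driven beta-lactamase reporter. After 5 hours at 37 degrees Celsius, CCF4 460nm/530nm emission ratio gave %Activity; AC50 values derived.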

[3] = molecular target: Cytochrome P450 1A2 (Homo sapiens) (UniProt P05177); assay: p450-cyp1a2 (AID 410; calls by dose curve; also: potency is read from the fitted curve at half-maximal effect;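 as to activity change, negative = inhibition: -100% = full effect of reference inhibitor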); details: recombinant CYP1A2, luciferin-ME demethylation, luminescence; series mostly up to 57 µM
Cytochrome P450 1A2 (Homo sapiens), sequence (P05177 whole entry, looked up): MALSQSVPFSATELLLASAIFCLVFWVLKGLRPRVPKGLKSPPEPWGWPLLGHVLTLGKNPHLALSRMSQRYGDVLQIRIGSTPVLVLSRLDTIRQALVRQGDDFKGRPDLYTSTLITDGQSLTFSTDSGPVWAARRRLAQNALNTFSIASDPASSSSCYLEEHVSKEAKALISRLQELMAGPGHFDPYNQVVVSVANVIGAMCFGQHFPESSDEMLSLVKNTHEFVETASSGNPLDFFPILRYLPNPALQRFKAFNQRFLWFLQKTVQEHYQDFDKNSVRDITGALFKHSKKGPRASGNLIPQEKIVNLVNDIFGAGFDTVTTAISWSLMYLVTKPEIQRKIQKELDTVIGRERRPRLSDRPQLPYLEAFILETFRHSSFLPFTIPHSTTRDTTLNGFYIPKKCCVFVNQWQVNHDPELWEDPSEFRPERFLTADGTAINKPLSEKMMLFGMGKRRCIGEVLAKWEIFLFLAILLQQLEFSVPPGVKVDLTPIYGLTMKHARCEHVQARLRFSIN
Method in brief: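 20nM CYP1A2, 100uM Luciferin-ME (=Km), 100mM KPO4; cpd 10 min RT; +NADPH regen, 60 min RT; stop/detect 20 min; luminescence. Normalized to furafylline 57 uM = full inhibition.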

[4] = NFAT Signaling Pathway (AID 444; active = well fitted curve in either direction with a large enough effect, not every such curve was filed as active;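 also: carbachol stimulus at about its EC50 of 1 µM final; % is scaled to controls: 0 for no effect and ±100 for the full control effect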); details: Jurkat NFAT-bla M1, carbachol, beta-lactamase ratio, 5 h; at 7.69 µM (top of the series) unless noted
Method in brief: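 Read-out: CCF4 FRET ratio (460 nm/530 nm) after 1 h RT dye loading, used for %activity and AC50 from titration series. Cells: Jurkat NFAT-β-lactamase/M1 line, treated with compound plus 1 uM carbachol for 5 h, 37 °C.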

[5] = molecular target: Glucocorticoid receptor (Homo sapiens) (UniProt P04150); assay: GR-GFP Redistribution (AID 450;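 active = compounds whose dose series gives a full or clear partial fitted curve of increased nuclear translocation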; also: potency is read from the fitted curve at half-maximal effect); details: U2OS GR-GFP nuclear translocation, laser cytometry, 2 h
Glucocorticoid receptor (Homo sapiens), sequence (P04150 whole entry, looked up, the tested form may be a part): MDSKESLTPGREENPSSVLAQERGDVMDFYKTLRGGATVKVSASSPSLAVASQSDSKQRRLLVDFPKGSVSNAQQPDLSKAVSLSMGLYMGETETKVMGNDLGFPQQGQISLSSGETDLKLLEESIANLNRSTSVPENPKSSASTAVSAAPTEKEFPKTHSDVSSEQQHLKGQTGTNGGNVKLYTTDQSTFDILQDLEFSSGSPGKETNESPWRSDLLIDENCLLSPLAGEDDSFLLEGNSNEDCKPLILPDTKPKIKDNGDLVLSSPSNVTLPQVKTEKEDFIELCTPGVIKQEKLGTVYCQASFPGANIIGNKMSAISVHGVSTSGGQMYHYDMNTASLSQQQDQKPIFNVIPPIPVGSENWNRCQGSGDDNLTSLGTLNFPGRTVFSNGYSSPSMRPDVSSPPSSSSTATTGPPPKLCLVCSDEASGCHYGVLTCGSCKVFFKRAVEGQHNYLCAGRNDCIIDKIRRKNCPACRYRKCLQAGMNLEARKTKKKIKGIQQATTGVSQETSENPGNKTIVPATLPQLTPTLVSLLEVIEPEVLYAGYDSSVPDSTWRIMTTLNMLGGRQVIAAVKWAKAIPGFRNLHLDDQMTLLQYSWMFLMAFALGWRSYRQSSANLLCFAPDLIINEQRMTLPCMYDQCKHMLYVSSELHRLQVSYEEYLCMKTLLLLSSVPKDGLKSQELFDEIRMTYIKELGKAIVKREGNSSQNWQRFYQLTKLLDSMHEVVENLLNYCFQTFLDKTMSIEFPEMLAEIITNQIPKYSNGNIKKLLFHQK

[6] = molecular target: Glucocorticoid receptor (Homo sapiens) (UniProt P04150); assay: GR-EFC Redistribution (AID 451; calls by dose curve; also: potency is read from the fitted curve at half-maximal effect); details: CHO-K1 GR-EFC translocation, beta-gal luminescence, 2 h
Method in brief: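 Translocation of GR-ED fusion to nuclear EA restores b-gal, read by luminescence after 1 h room-temperature detection. Engineered CHO-K1 biosensor cells, 1,000/well, exposed 2 h at 37 C to titrations up to 46 uM final.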

[7] = molecular target: Mitogen-activated protein kinase 10 (Mus musculus) (UniProt Q61831); assay: JNK3 AlphaScreen Assay (AID 530; active = well fitted curve in either direction with a large enough effect, not every such curve was filed as active;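 also: kinase came from lysate of stimulated human HepG2 cells; signal reports phosphorylation of biotinylated GST-cJun 1-79 at Ser73 with 10 µM ATP; % is scaled to controls: 0 for no effect and ±100 for the full control effect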); details: JNK3 lysate, c-Jun phosphorylation; series mostly up to 57.1 µM
Method in brief: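 Kinase buffer: 20 mM Tris-HCl pH 7.6, 10 mM MgCl2, 1 mM DTT, 0.1 mM Na3VO4, 0.01% Tween-20; ATP 10 uM. Substrate biotin-GST-cJun(1-79), enzyme from activated HepG2 lysates. Detection by Ser73 phospho-antibody AlphaScreen.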

[8] = molecular target: Cytochrome P450 3A4 (Homo sapiens) (UniProt P08684); assay: qHTS Assay for Activators of Cytochrome P450 3A4 (AID 885); details: recombinant CYP3A4, Luciferin-PPXE luminescence, 60 min; series mostly up to 57.1 µM; also: nearly all actives have a fitted effect of over 65% in size
Cytochrome P450 3A4 (Homo sapiens), sequence (P08684 whole entry, looked up): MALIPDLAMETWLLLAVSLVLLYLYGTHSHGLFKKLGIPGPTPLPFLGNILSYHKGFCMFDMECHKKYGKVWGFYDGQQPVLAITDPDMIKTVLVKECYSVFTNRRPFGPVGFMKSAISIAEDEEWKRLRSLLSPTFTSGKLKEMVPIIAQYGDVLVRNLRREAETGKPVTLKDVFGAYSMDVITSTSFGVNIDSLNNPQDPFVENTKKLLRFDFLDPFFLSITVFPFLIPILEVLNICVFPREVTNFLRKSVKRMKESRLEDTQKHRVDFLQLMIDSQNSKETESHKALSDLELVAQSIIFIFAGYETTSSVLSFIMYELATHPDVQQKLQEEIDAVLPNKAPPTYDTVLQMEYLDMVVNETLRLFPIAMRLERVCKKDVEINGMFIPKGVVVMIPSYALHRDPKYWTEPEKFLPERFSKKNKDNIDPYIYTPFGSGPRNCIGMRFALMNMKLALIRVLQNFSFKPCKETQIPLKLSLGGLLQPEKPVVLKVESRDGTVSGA
Method in brief: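 Human CYP3A4 dealkylates Luciferin-PPXE to luciferin, which luciferase detection converts to light. Substrate was at its KM (25uM), buffer 200mM KPO4, reaction 60 min at RT.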

[9] = qHTS Assay for Identification of Small Molecule Agonists for Hypoxia Response Element Signaling Pathway (AID 914; active = well fitted activation curve with a large enough effect in the signal ratio, with a control signal flat, not every such curve was filed as active; the % refers to the signal ratio; also: potency is read from the fitted curve at half-maximal effect; as to activation: % of control where 0% means no effect); details: ME-180 HRE-bla reporter, beta-lactamase ratio, CoCl2, 17 h; activation: stronger effect = higher value
Method in brief: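 ME-180 cells carrying an HRE-driven beta-lactamase reporter were treated with compounds in a titration series plus an EC50 level of CoCl2 for 17 h at 37 degrees Celsius; CCF4 readout as the 460nm/530nm ratio gave AC50 values.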

[10] = Counterscreen qHTS for small molecule stabilizers of the endoplasmic reticulum resident proteome: GLuc-NoTag assay (AID 1508627); details: Gaussia luciferase NoTag secretion counterscreen, luminescence, thapsigargin 100 nM for final 4 h; series mostly up to 76.4 µM; also: potency is read from the fitted curve at half-maximal effect;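 as to activity change, negative = inhibition: SH-SY5Y cells given compound then 100 nM thapsigargin to empty ER calcium; 0% = thapsigargin alone and -100% = DMSO vehicle control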
Method in brief: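 Counterscreen line: SH-SY5Y-GLuc-NoTag cells, treated with compound 19 hr before a 4 hr, 100 nM thapsigargin calcium depletion. Secreted Gaussia luciferase in the medium was measured by luminescence after coelenterazine was added (0.07x final), with cells unlysed.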

[11] = Confirmatory qHTS for small molecule stabilizers of the endoplasmic reticulum resident proteome: Secreted ER Calcium Modulated Protein (SERCaMP) assay (AID 1508628); details: SERCaMP secreted luciferase ER calcium/proteostasis reporter; series mostly up to 76.3 µM; also: potency is read from the fitted curve at half-maximal effect; nearly all actives have a fitted effect of over 40% in size
Method in brief: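 GLuc-SERCaMP-expressing SH-SY5Y cells, pretreated 16 h with compound, are challenged with thapsigargin to empty ER calcium stores; after 4 h, coelenterazine is added directly to the medium and luminescence is imaged.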

[12] = Stat Signaling Pathway (AID 446; active = well fitted curve in either direction with a large enough effect, not every such curve was filed as active;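 also: ME-180 cervical cancer cells given 40 pM IL-6 alongside compound; SIE-controlled beta-lactamase reporter measured as 460/530 nm FRET emission ratio; % is scaled to controls: 0 for no effect and ±100 for the full control effect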); details: ME-180 (cervical carcinoma) SIE beta-lactamase reporter, IL-6 stimulated, 5 h; at 7.69 µM (top of the series) unless noted
Method in brief: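 Normalization used AC90 stimulation (300 pM IL-6) and AC90 inhibition (125 nM pan-JAK inhibitor at 40 pM IL-6). The underlying signal is SIE-driven beta-lactamase in ME-180 cells after 5 h IL-6 exposure with compound.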

[13] = Confirmation and Secondary Assay for Modulators of Hemoglobin Beta Chain Splicing at IVS2 654 locus (AID 910); details: HeLa EGFP-654 splicing reporter, GFP fluorescence, 48 h; series mostly up to 38.3 µM;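 also: HeLa cells stably carrying EGFP split by mutant beta-globin IVS2-654 intron; per-well total GFP intensity by laser scanning cytometry after 2-day treatment; % of control where 0% means no effect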
Method in brief: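 Readout: per-well total peak green fluorescence (488 nm ex, 500–520 nm em) from objects 5–250 µm, reflecting correct splicing of an EGFP-654 reporter. Compounds were applied for 2 days at 37 °C to overnight-plated HeLa EGFP-654 cells; controls were DMSO and 500 nM IVS2-654 PNA.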

[14] = qHTS Assay for Lipid Storage Modulators (AID 1519; calls by dose curve); details: Drosophila S3 cells, BODIPY lipid droplet/cell ratio, laser cytometry, cells loaded with oleic acid; for activity change, negative = inhibition: at 57.5 µM (top of the series)
Method in brief: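 Cells seeded at 5,000 per well were treated with compounds over a concentration series and loaded with oleic acid (400 uM, as added). Lipid droplet fluorescence (488 nm excitation, 500-530 nm channel) was read by laser-scanning cytometry and normalized to 20 uM Triacsin C.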

[15] = molecular target: 3',5'-cyclic-AMP phosphodiesterase 4B (Homo sapiens) (UniProt Q07343); assay: qHTS Assay for Inhibitors of PDE-IV (AID 607; active = well fitted activation curve with a large enough effect in the main read-out, with a control signal flat, not every such curve was filed as active; also: % of control where 0% means no effect); details: HEK293 ACTOne CNG channel cells, membrane potential fluorescence; series mostly up to 22.9 µM
3',5'-cyclic-AMP phosphodiesterase 4B (Homo sapiens), sequence (Q07343 whole entry, looked up): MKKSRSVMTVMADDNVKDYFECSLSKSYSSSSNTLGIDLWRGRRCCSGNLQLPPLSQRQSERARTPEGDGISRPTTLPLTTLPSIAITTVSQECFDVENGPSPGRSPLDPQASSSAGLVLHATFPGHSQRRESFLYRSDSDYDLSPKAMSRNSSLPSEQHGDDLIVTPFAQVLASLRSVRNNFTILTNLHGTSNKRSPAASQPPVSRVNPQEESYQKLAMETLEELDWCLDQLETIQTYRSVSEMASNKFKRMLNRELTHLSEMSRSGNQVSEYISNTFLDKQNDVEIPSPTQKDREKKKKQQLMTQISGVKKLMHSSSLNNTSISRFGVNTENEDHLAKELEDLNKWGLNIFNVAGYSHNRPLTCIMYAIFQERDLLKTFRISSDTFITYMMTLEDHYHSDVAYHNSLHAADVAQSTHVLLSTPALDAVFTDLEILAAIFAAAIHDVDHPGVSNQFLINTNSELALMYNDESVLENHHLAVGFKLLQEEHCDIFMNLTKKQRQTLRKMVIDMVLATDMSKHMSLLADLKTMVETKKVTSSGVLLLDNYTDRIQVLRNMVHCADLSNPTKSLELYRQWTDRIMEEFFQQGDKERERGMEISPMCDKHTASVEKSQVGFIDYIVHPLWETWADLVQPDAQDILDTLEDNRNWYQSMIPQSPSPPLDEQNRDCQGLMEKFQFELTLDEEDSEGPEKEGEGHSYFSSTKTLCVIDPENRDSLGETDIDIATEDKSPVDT
Method in brief: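 HEK293 ACTOne cells with CNG channel (1000/well), endogenous PDE4; membrane potential dye, compounds up to 22.9 uM final. Fluorescence Ex 535/Em 590; RO 20-1724 (100 uM final) as reference.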

[16] = molecular target: Ubiquitin carboxyl-terminal hydrolase 1 (Homo sapiens) (UniProt O94782); assay: Inhibitors of USP1/UAF1: Pilot qHTS (AID 504865); details: purified USP1/UAF1, Ub-rhodamine cleavage fluorescence; series mostly up to 54.9 µM;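 also: rhodamine fluorescence freed from ubiquitin-rhodamine substrate followed over time; top concentration of the series differs between compounds; % is scaled to controls: 0 for no effect and ±100 for the full control effect; nearly all actives have a fitted effect of over 35% in size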
Ubiquitin carboxyl-terminal hydrolase 1 (Homo sapiens), sequence (O94782 whole entry, looked up): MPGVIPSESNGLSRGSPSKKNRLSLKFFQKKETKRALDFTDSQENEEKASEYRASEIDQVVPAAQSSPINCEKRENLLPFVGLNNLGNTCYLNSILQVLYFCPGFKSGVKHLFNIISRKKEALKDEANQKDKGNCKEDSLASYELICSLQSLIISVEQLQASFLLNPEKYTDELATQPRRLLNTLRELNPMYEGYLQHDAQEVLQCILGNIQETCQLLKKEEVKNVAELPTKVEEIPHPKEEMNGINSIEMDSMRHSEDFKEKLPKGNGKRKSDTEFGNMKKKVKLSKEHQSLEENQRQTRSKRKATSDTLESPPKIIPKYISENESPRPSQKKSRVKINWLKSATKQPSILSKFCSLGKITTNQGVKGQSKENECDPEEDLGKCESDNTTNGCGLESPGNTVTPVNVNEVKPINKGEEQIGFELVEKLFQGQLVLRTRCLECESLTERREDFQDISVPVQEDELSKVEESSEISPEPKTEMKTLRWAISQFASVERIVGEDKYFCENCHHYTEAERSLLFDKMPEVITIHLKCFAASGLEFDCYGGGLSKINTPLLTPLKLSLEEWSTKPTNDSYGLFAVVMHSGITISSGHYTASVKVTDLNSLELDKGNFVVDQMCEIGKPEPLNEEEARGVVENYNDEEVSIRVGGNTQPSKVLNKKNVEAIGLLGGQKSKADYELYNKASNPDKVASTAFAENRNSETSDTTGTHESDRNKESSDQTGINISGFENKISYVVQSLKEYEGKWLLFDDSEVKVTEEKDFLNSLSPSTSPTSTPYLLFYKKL
Method in brief: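 In 50mM HEPES pH 7.8 containing 0.5mM EDTA, 1mM TCEP, 0.1 mg/ml BSA and 0.01% Tween-20, 1nM USP1/UAF1 is exposed to compound for 15 min, then Ub-Rho (150nM final) is added and fluorescence is read over time.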

[17] = Cell Viability qHTS for small molecule stabilizers of the endoplasmic reticulum resident proteome (AID 1508629); details: cell viability counter-screen, 100 nM thapsigargin for final 4 h
[18] = molecular target: Dual specificity protein kinase CLK4 (Homo sapiens) (UniProt Q9HAZ1); assay: qHTS Assay for Inhibitors of CDC-like Kinase 4 (Kinase-Glo Assay) (AID 1770); details: recombinant Clk4, Kinase-Glo ATP depletion luminescence; series mostly up to 66.7 µM; also: % is scaled to controls: 0 for no effect and ±100 for the full control effect; nearly all actives have a fitted effect of over 65% in size
Dual specificity protein kinase CLK4 (Homo sapiens), sequence (Q9HAZ1 whole entry, looked up): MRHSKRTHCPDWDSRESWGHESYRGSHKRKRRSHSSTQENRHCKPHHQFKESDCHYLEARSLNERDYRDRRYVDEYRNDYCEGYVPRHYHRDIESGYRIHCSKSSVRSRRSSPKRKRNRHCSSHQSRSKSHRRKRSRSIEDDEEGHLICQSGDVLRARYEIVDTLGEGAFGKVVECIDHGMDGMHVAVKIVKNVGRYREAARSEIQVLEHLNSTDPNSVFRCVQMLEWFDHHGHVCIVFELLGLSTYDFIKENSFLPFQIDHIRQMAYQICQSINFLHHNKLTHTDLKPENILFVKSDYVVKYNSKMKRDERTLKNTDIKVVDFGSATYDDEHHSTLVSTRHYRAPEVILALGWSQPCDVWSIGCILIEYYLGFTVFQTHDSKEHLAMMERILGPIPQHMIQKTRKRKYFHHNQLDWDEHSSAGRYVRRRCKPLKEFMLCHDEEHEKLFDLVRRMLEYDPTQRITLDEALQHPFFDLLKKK
Method in brief: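 Substrate mix (RS peptide 100 uM, ATP 1 uM) dispensed, compound pinned in, then Clk4 added to 25 nM final. Incubated 4.5 h at RT; Kinase-Glo reagent added, luminescence read after 5 min.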

[19] = molecular target: Dual specificity protein kinase CLK4 (Homo sapiens) (UniProt Q9HAZ1); assay: qHTS Assay for Inhibitors of CDC-like Kinase 4 (ADP-Glo Assay) (AID 1771); details: recombinant CLK4, ADP-Glo luminescence; series mostly up to 80 µM; also: % is scaled to controls: 0 for no effect and ±100 for the full control effect; nearly all actives have a fitted effect of over 70% in size
Method in brief: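 25 nM Clk4, 100 uM RS peptide, 1 uM ATP (final); 2 mM MgCl2, 0.5 mM EGTA, 2.5 mM DTT, 0.01% Triton X-100; 1 hr RT. ADP-Glo readout: ATP depletion 45 min, conversion/luciferase 30 min, luminescence.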

[20] = molecular target: Dual specificity protein kinase CLK4 (Homo sapiens) (UniProt Q9HAZ1); assay: qHTS Assay for Inhibitors of CDC-like Kinase 4 (ADP-FP Assay) (AID 1795); details: Transcreener ADP fluorescence polarization; series mostly up to 50 µM;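 also: recombinant human CLK4 phosphorylating RS repeat peptide at 1 µM ATP; % is scaled to controls: 0 for no effect and ±100 for the full control effect; nearly all actives have a fitted effect of over 60% in size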
Method in brief: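 Clk4 6.25 nM; RS peptide 100 uM; ATP 1 uM; 25 mM Tris pH 7.5, 10 mM MgCl2; 1 h reaction. ADP detected via antibody/orange tracer FP displacement; TG003 positive control.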

[21] = measured here: cell count channel max response
[22] = measured here: lipid channel max response

CN1CCN(c2ncc3nc(CCc4ccccc4)c(=O)n(Cc4ccc(F)cc4)c3n2)CC1
inactive: Potency [1] > 11.4 µM | activity change, negative = inhibition [2] 4.85% | Potency [3] | activity change, negative = inhibition [4] -12.2% | Potency [5] > 9.22 µM | Potency [6] > 46 µM | outcome [7] | Potency [8] | activation [9] -6.17% | Potency [10]
active: Potency [11] 25.1 µM

Cc1cccc(CNc2ncnc3ccc(-c4ccccc4CN(C)C)cc23)c1
active: Potency [10] 0.447 µM
-10.3%: max response [14, 21]
inactive: Potency [1] > 11.4 µM | activity change, negative = inhibition [2] -7.85% | activity, negative = inhibition [12] -2.09% | Potency [5] > 46 µM | Potency [6] > 46 µM | outcome [7] | outcome [13] | activity change, negative = inhibition [14] 3.56%
-6.74%: max response [14, 22]

CN(C)c1ccc(-c2nccc(NCCN3CCOCC3)n2)cc1
active: Potency [3] 1.26 µM
inactive: Potency [1] > 11.4 µM | activity change, negative = inhibition [2] -7.61% | activity change, negative = inhibition [4] 7.2% | activity, negative = inhibition [12] 11.1% | Potency [5] > 46 µM | Potency [6] > 46 µM | Potency [15] | Potency [8] | outcome [13] | activation [9] -5.52% | activity change, negative = inhibition [14] -20.5% | Potency [16] | Potency [10] | max response [17] 10.1%
-26.5%: max response [14, 22]
-10.5%: max response [14, 21]

COc1ccc(-n2c(=O)c(-c3ccccc3)nc3cnc(N4CCNCC4)nc32)cc1
inactive: Potency [1] > 11.4 µM | Potency [5] > 9.22 µM | outcome [7] | Potency [15] | Potency [18] | Potency [19] | Potency [20] | Potency [16] | Potency [10] | max response [17] 0.755%
active: Potency [3] 15.8 µM | Potency [9] 3.16 µM

CN1CCN(c2ncc3nc(-c4ccccc4)c(=O)n(-c4ccccc4)c3n2)CC1
inactive: Potency [1] > 11.4 µM | Potency [5] > 9.22 µM | Potency [6] > 46 µM | outcome [7] | Potency [15] | Potency [10]
active: Potency [9] 3.16 µM | Potency [11] 25.1 µM

COc1ccc(CNc2ncnc3ccc(-c4ccccc4OC)cc23)c(OC)c1
active: Potency [3] 3.16 µM | Potency [11] 22.4 µM
inactive: Potency [1] > 11.4 µM | activity change, negative = inhibition [2] -4.21% | activity change, negative = inhibition [4] -17.9% | activity, negative = inhibition [12] -2.99% | Potency [5] > 46 µM | Potency [6] > 46 µM | outcome [7] | Potency [8] | Potency [20] | Potency [16] | Potency [10]
